About 83,000 compounds went through this panel and 20% of them were active in at least one assay; those are over-represented in the sample as a whole.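 96-well plates, one dose, 48 hours. Percent growth reported; active if below 10.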 Activity calls are given as the source filed them.
Tests used:
Assay in all cases: NCI-60 one-dose screen, 48 h (100 = growth as untreated, 0 = no growth, -100 = all killed)
Conditions in all cases: 10 µM unless noted
T-47D breast = test system: T-47D breast
BT-549 breast = test system: BT-549 breast
MDA-MB-435 melanoma = test system: MDA-MB-435 melanoma
SW-620 colon = test system: SW-620 colon
MCF7 breast = test system: MCF7 breast
HCT-116 colon = test system: HCT-116 colon
HCC-2998 colon = test system: HCC-2998 colon
KM12 colon = test system: KM12 colon

Measured: growth

COc1ccc(N2C(=O)C(Oc3ccccc3)C2c2ccc(C)cc2)cc1 (stereo not given)
inactive: T-47D breast 96.9% | BT-549 breast 99.3% | MDA-MB-435 melanoma 98.7% | SW-620 colon 94.8% | MCF7 breast 96.3% | HCT-116 colon 95.5% | HCC-2998 colon 97.7% | KM12 colon 96.2%

Cn1cc(C(=O)c2nc(-c3cn(C)c4ccc(F)cc34)no2)c2cc(F)ccc21
inactive: T-47D breast 91.2% | BT-549 breast 106% | MDA-MB-435 melanoma 111% | SW-620 colon 90.6% | MCF7 breast 47.3% | HCT-116 colon 98.1% | HCC-2998 colon 84.6% | KM12 colon 95.2%

COc1cccc2c(=O)c3c(sc12)c(N1CCNCC1)nc1ccccc13
active: SW-620 colon -39.2% | HCT-116 colon -52.4%
inactive: T-47D breast 85.5% | BT-549 breast 97.6% | MDA-MB-435 melanoma 54.7% | MCF7 breast 53.2% | HCC-2998 colon 11.1% | KM12 colon 46.3%

COc1ccc(CN2c3ccccc3CCc3ccccc32)cc1F
inactive: T-47D breast 47.1% | BT-549 breast 54% | SW-620 colon 20.5% | MCF7 breast 20.4% | HCC-2998 colon 30.7% | KM12 colon 16.5%
active: MDA-MB-435 melanoma -49.4% | HCT-116 colon 2.32%

O=C(/C=C/c1sc(Cl)nc1Cl)c1ccc(Br)cc1
inactive: T-47D breast 91.1% | BT-549 breast 97.3% | MDA-MB-435 melanoma 98.4% | SW-620 colon 47.7% | MCF7 breast 27.9% | HCT-116 colon 57.4% | HCC-2998 colon 52.1% | KM12 colon 77.2%

Cn1cc(-c2cc3ncnc(Nc4ccc(CC(=O)Nc5cc(C(C)(C)C)on5)cc4)c3s2)cn1
inactive: T-47D breast 30.7% | BT-549 breast 52.5% | MDA-MB-435 melanoma 40.7% | SW-620 colon 38.8% | MCF7 breast 41.5% | HCT-116 colon 21.8% | HCC-2998 colon 99.1% | KM12 colon 19.1%

CCOC(=O)Cn1c(=O)c2c(c3ccccc3n2C)n2nnc(-c3ccccc3)c12
inactive: T-47D breast 104% | BT-549 breast 114% | MDA-MB-435 melanoma 113% | SW-620 colon 109% | MCF7 breast 75.1% | HCT-116 colon 90% | HCC-2998 colon 109% | KM12 colon 104%

Cc1ccc2c(-c3cc(-c4ccccc4)nc(N)c3C#N)cc(=O)oc2c1
inactive: T-47D breast 86% | BT-549 breast 75.8% | MDA-MB-435 melanoma 106% | SW-620 colon 107% | MCF7 breast 100% | HCT-116 colon 87.1% | HCC-2998 colon 96.4% | KM12 colon 97.4%

COc1ccc2sc3c(NCCO)nc4ccccc4c3c(=O)c2c1
inactive: T-47D breast 88.5% | BT-549 breast 100% | MDA-MB-435 melanoma 106% | SW-620 colon 101% | MCF7 breast 47% | HCT-116 colon 92.7% | HCC-2998 colon 115% | KM12 colon 89%

O=C(/C=C/c1sc(Cl)nc1Cl)c1ccccc1
inactive: T-47D breast 98.3% | BT-549 breast 107% | MDA-MB-435 melanoma 99.4% | SW-620 colon 33% | MCF7 breast 32.8% | HCT-116 colon 34% | HCC-2998 colon 49.3% | KM12 colon 85.7%

NS(=O)(=O)c1ccc(-n2nc(C(=O)N/N=C\c3ccc(F)cc3)cc2-c2ccc(Br)cc2)cc1
inactive: T-47D breast 69.7% | BT-549 breast 86.1% | SW-620 colon 62.8% | MCF7 breast 55.1% | HCT-116 colon 82.8% | HCC-2998 colon 86.9% | KM12 colon 61.8%
active: MDA-MB-435 melanoma -1.32%

COc1ccc(/C=C2\Oc3cc(OCCN4CCC(Cc5ccccc5)CC4)ccc3C2=O)cc1OC
inactive: T-47D breast 60.7% | BT-549 breast 64.2% | MDA-MB-435 melanoma 76.5% | SW-620 colon 40.8% | MCF7 breast 49.2% | HCT-116 colon 49% | KM12 colon 68.2%
active: HCC-2998 colon -2.67%

O=C(CS(=O)c1oc(-c2cccs2)nc1S(=O)(=O)c1ccc(Br)cc1)c1ccccc1 (stereo not given)
inactive: T-47D breast 82% | BT-549 breast 97% | MDA-MB-435 melanoma 95% | SW-620 colon 97.7% | MCF7 breast 96.9% | HCT-116 colon 86.2% | HCC-2998 colon 98.6% | KM12 colon 102%

Oc1ccc(Cl)cc1Cc1cc(Cl)cc(Cl)c1O
inactive: T-47D breast 40.7% | MDA-MB-435 melanoma 15.4% | SW-620 colon 28% | MCF7 breast 60.1% | HCT-116 colon 37.1% | HCC-2998 colon 70.6% | KM12 colon 37.6%
active: BT-549 breast -11.4%

Cc1nc2cnc(N)c(C#Cc3cncc(C(=O)Nc4ccc(CN5CCN(C)CC5)c(C(F)(F)F)c4)c3)c2nc1C
active: MDA-MB-435 melanoma 0.973% | SW-620 colon -20.9% | MCF7 breast 1.7% | HCT-116 colon 0.345% | KM12 colon -17.4%
inactive: T-47D breast 45.2% | BT-549 breast 35.6% | HCC-2998 colon 11.5%

COc1ccc(N)c(N)c1
inactive: T-47D breast 92.6% | BT-549 breast 88% | MDA-MB-435 melanoma 101% | SW-620 colon 109% | MCF7 breast 60.2% | HCT-116 colon 96.1% | HCC-2998 colon 92.7% | KM12 colon 101%

CC1Cc2ccccc2N1NC(=O)c1ccc(Cl)c(S(N)(=O)=O)c1 (stereo not given)
inactive: T-47D breast 100% | BT-549 breast 92.1% | MDA-MB-435 melanoma 102% | SW-620 colon 105% | MCF7 breast 92.2% | HCT-116 colon 98.2% | HCC-2998 colon 96% | KM12 colon 107%

Cc1cc(=O)oc2cc(OC(=O)CN3CCN(C)CC3)ccc12
inactive: T-47D breast 102% | BT-549 breast 114% | MDA-MB-435 melanoma 100% | SW-620 colon 96.2% | MCF7 breast 93.1% | HCT-116 colon 95.8% | HCC-2998 colon 108% | KM12 colon 99.5%

COc1ccc([C@H]2c3cc(OC)c(OC)cc3C=C(C=O)C2CO)cc1OC (stereo not given in full)
inactive: T-47D breast 45.2% | BT-549 breast 58.6% | SW-620 colon 21.5% | MCF7 breast 18.5% | HCT-116 colon 23.8% | HCC-2998 colon 58.4% | KM12 colon 21%
active: MDA-MB-435 melanoma -24%

CCCCn1c(=O)c(-c2cc(-c3ccc(Cl)cc3)nc(-c3ccc(Cl)cc3)c2)cc2ccc(Cl)cc21
inactive: T-47D breast 99.6% | BT-549 breast 105% | MDA-MB-435 melanoma 103% | SW-620 colon 100% | MCF7 breast 93.1% | HCT-116 colon 105% | HCC-2998 colon 103% | KM12 colon 99.3%

O=C(Nc1ccc(Cl)cc1F)c1cc(Cl)ccc1O
active: T-47D breast 0.896% | BT-549 breast -25.3% | MDA-MB-435 melanoma -11.4% | SW-620 colon 5.92% | MCF7 breast 2.27% | HCT-116 colon -25.5% | HCC-2998 colon 8.54% | KM12 colon -23.6%

c1ccc2cc(C[n+]3ccn(CCCCCCn4cc[n+](Cc5ccc6ccccc6c5)c4)c3)ccc2c1
inactive: T-47D breast 38.5% | MDA-MB-435 melanoma 59.2% | SW-620 colon 95.5% | MCF7 breast 49.8% | HCT-116 colon 45.2% | HCC-2998 colon 59.4% | KM12 colon 41.2%
active: BT-549 breast 9.69%

CN1CCN(c2ccc(-c3cnc4c(-c5csc6ccccc56)cnn4c3)cc2)CC1
active: T-47D breast -7.17% | BT-549 breast -39.3% | MDA-MB-435 melanoma -46.1% | SW-620 colon -5.95% | MCF7 breast -22.5% | HCT-116 colon -23.8% | KM12 colon -3.74%
inactive: HCC-2998 colon 24.8%

C#C[C@]1(O)CC[C@H]2[C@@H]3CC=C4c5sc(Nc6ccccc6)nc5CC[C@]4(C)[C@H]3CC[C@@]21C
active: SW-620 colon 3.04% | MCF7 breast 8.14% | HCT-116 colon -33.3%
inactive: T-47D breast 28.6% | BT-549 breast 19.9% | MDA-MB-435 melanoma 34.4% | HCC-2998 colon 45.3% | KM12 colon 13.1%

O=C(CCc1nnc(-c2c(Cl)cccc2Cl)o1)c1nc2ccccc2[nH]1
inactive: T-47D breast 52% | BT-549 breast 56.3% | SW-620 colon 35.8% | MCF7 breast 44.7% | HCT-116 colon 22.1% | HCC-2998 colon 65.9% | KM12 colon 28.7%
active: MDA-MB-435 melanoma -0.531%

O=C1c2cccc3cccc(c23)C(=O)N1N1C(=O)c2cccc3c(NC4CCCCC4)ccc(c23)C1=O
inactive: T-47D breast 88.4% | BT-549 breast 97.8% | MDA-MB-435 melanoma 102% | SW-620 colon 98.7% | MCF7 breast 88.8% | HCT-116 colon 98.9% | HCC-2998 colon 108% | KM12 colon 99.5%

NCCCNc1nc2ccccc2c2c(=O)c3cc(F)cc(Cl)c3sc12
inactive: T-47D breast 88.4% | BT-549 breast 104% | MDA-MB-435 melanoma 26% | MCF7 breast 68.3% | HCC-2998 colon 84.3% | KM12 colon 72.7%
active: SW-620 colon -49.3% | HCT-116 colon -60.2%

Cc1ccc2sc3c(NCCN)nc4ccccc4c3c(=O)c2c1
inactive: T-47D breast 65.6% | BT-549 breast 88.1% | MDA-MB-435 melanoma 46.2% | MCF7 breast 47.9% | KM12 colon 14.1%
active: SW-620 colon -61.9% | HCT-116 colon 7.89% | HCC-2998 colon -33%

Nc1ccc(Sc2ccc([N+](=O)[O-])c3nonc23)cc1
inactive: T-47D breast 54.5% | BT-549 breast 88.8% | MDA-MB-435 melanoma 99.2% | SW-620 colon 46% | MCF7 breast 73.2% | HCT-116 colon 66.3% | HCC-2998 colon 108% | KM12 colon 96.2%

CC(C)n1cnc2c(Nc3cccc(Cl)c3)nc(N[C@H]3CCCC[C@@H]3N)nc21
inactive: T-47D breast 64.8% | BT-549 breast 63% | MDA-MB-435 melanoma 47.5% | SW-620 colon 55.5% | MCF7 breast 40.9% | HCT-116 colon 28.1% | HCC-2998 colon 23.4% | KM12 colon 13.5%

Reference: PubChem BioAssay (NCI)
